Bioassay records: PubChem, The Scripps Research Institute Molecular Screening Center
An excerpt weighted towards active compounds, which were near 3.5% of everything screened.
MITF inh = blocks human microphthalmia-associated transcription factor; O75030; AlphaScreen MITF homodimerization, bead proximity signal; inhibition, % at 2.6 µM; 650,000 tested, 0.91% active; AID 1259374; in the data active = inhibition above about 50%;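 note: 0% = vehicle wells with protein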
FBW7 activator = human FBW7 E3 ligase activation, primary screen; AID 1259310; 650,000 tested, 0.13% active; normalized activity (activation), % at 26.1 µM; AlphaScreen FBW7–phospho-cyclin E peptide binding, activator screen; Q969H0; in the data active = normalized activity above about 1.9%;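 note: purified mutant Fbw7 with reduced substrate affinity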
Target sequence (Q969H0 whole entry, looked up): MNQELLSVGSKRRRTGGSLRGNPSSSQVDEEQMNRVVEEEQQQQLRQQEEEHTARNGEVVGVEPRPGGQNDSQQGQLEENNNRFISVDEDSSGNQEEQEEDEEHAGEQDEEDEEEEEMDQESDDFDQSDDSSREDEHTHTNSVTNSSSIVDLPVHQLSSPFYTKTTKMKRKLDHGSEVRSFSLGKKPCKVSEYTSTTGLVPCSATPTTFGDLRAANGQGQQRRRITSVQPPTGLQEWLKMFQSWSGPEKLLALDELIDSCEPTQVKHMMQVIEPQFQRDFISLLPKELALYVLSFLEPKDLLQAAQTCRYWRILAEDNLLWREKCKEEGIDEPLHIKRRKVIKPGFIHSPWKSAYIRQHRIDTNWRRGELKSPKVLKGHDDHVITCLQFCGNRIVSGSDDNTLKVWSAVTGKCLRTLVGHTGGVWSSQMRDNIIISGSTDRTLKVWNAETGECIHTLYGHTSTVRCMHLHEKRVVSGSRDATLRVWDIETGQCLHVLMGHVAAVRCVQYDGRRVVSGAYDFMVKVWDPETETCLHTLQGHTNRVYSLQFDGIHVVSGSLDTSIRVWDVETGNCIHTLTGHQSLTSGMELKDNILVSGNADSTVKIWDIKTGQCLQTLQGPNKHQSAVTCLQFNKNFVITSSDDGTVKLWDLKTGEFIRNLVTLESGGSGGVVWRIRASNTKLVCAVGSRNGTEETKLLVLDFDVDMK
GPR151 ag = activates the human receptor GPR151; Q8TDV0; PathHunter beta-arrestin GPR151 cells, luminescence; activation, % at 11.2 µM; 650,000 tested, 1% active; in the data active = activation above about 4.9%;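 note: 0% = median of compound wells and 100% = cells with positive control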
TEAD-YAP block = TEAD-YAP interaction inhibition. HEK-TIYL cells, TEAD-Gal4/YAP UAS-luciferase luminescence. 640,000 tested, 1.4% active. inhibition, % at 9.12 µM; in the data active = inhibition above about 32%;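 note: 0% = median of test compound wells and 100% = reference inhibitor wells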
GPR151 conf act = human GPR151 activation, confirmation screen. GPR151 PathHunter beta-arrestin cells, luminescence, 90 min; % of EA-reagent control over plate median. AID 1508609. shares compounds with GPR151 ag. 6,700 tested, under 10 active. activation, % at 11.2 µM;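 active = mean percent activation across replicates above the confirmation screen cutoff of 4.91%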
GPR119 ag = GPR119 activation, counter-screen for GPR151 activators; shares compounds with GPR151 ag; GPR119 PathHunter beta-arrestin cells, luminescence, 90 min; 0 = compound-well median, 100 = enzyme-acceptor control; activation, % at 11.2 µM; 6,700 tested, 0.3% active; AID 1508611;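 active = mean percent activation in the counterscreen above 29.09%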;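 note: counterscreen on off-target GPR119 to flag nonselective hits from the GPR151 activator screen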
* hit, by the source's call; nt = not tested or not shown.

SMILES	MITF inh	FBW7 activator	GPR151 ag	TEAD-YAP block	GPR151 conf act	GPR119 ag
Cc1ccc(NC(=O)C2CC(=O)N(c3ccc(F)cc3)C2)c(C)c1 (configuration not stated)	3	0	19*	8	0	13
Cc1cc2nc(C3CCCN3C(=O)CN3CCCCC3)[nH]c2cc1C (configuration not stated)	7	0	0	-3	nt	nt
CC(=O)c1ccc(N2CCN(Cc3ccoc3)CC2)cc1	20	0	5.9*	-17	-1	-7
COc1ccc(/C=C(\C#N)c2nc3ccccc3c(=O)[nH]2)cc1[N+](=O)[O-]	3	0	-1	-4	nt	nt
c1ccc(CCN2CCN(c3ccccc3)CC2)cc1	21	0	6.9*	-4	1	4
Cc1cc(C(=O)COC(=O)c2ccc(O)cc2O)c(C)n1-c1ccc2c(c1)OCO2	-1	0	5.3*	2	0	1
Cc1ccc(-c2cc(C(=O)N3CCOCC3)c3ccccc3n2)cc1	-6	0	-1	-10	nt	nt
CCOc1ccc2nc(SCc3ccc([N+](=O)[O-])cc3)nc(C)c2c1	-9	0	-2	4	nt	nt
O=C1CSC(=O)N1C1CCCCC1NC(=O)C1(c2cccs2)CCCC1 (configuration not stated)	-1	0	5.5*	3	-1	-8
COCC(=O)Nc1cnn(-c2cccc(C(=O)NCCN3CCCc4ccccc43)c2)c1	-9	0	1	-15	nt	nt
COc1ccc(S(=O)(=O)NC(CC(=O)NCCc2ccccc2)C(C)C)cc1 (configuration not stated)	-8	0	0	-3	nt	nt
CCCCOC(=O)C1=C(C)NC(=O)NC1c1cc2c(cc1Br)OCO2 (configuration not stated)	-6	0	5.1*	9	1	9
CS(=O)(=O)N(CC(=O)NC1CC1)c1ccc(F)c(Cl)c1	-5	0	5.6*	1	1	16
CC(=O)c1cccc(-c2cnn3c(NCCc4ccccn4)ccnc23)c1	11	0	0	-37	nt	nt
O=C(Cn1c(=O)oc2cc(S(=O)(=O)N3CCCC3)ccc21)NCc1cccs1	4	0	0	9	nt	nt
CN(C)c1cccc2c(C=O)ccc(N(C)C)c12	23	0	-2	21	nt	nt
COC(=O)CSc1nnc(COc2ccccc2OC)n1C	2	0	5.3*	-5	1	4
O=C(CSc1nnc(-c2ccc(Cl)cc2)n1-c1ccccc1)NCc1ccco1	1	0	0	-6	nt	nt
Cc1cccc(C)c1NC(=O)CCC(=O)O	5	0	20*	2	0	-10
CSc1cccc(NC(=S)N(CCCN2CCCC(C)C2)Cc2ccco2)c1 (configuration not stated)	1	0	-1	-5	nt	nt
COc1cc(OC)cc(C(=O)N2CCN(Cc3cccc(Oc4ccccc4)c3)CC2)c1	37	0	2	-3	nt	nt
Cc1nnsc1C(=O)Nc1ccc2ccccc2c1	8	0	-3	-7	nt	nt
COc1ccc(S(=O)(=O)Oc2ccc(C=C3C(=O)NC(=O)NC3=O)cc2)cc1	9	-1	5.3*	2	1	10
CNc1cc([N+](=O)[O-])ccc1N/C=C\C(=O)c1ccc(OC)cc1OC	16	0	5.8*	-20	0	-1
CCOC(=O)C1=C(C)N=c2s/c(=C\c3ccco3)c(=O)n2C1c1cccs1 (configuration not stated)	16	0	7.5*	6	1	1
O=C(CC1C(=O)NCCN1Cc1ccc2ccccc2c1)NC1CCCCCC1 (configuration not stated)	-2	0	9.5*	-2	-2	-19
CC(C)n1cnc2c(Nc3ccccc3)nc(Nc3ccc(C(F)(F)F)cc3)nc21	9	0	1	-8	nt	nt
CC1(C)C(=O)OC(c2ccccc2)C2(CCCC2)C1=O (configuration not stated)	-3	0	6.0*	-1	1	5
CCc1nc2ccc(-c3ccc4nc(CC)oc(=O)c4c3)cc2c(=O)o1	14	0	8.8*	-1	0	6
